# Results: PubChem BioAssay (NCATS)
# Inconclusive results are not listed. A number with no mark means an inactive call. Calls of active or inactive are those of the source. Calls follow the shape of the dose curve; as a rule, active = well fitted curve in the direction sought with a large enough effect; inconclusive = small, poorly fitted or top-dose-only effect, or another doubt; inactive = no such curve, though single readings can be large; an effect the other way counts as inactive or inconclusive.
# Assay: Quantitative highthroughput screen to assess conditional lethalithy of SEM cells grown in RPMI1640 with dialyzed fetal bovine serum (RPMI+ds) (AID 1963884); also: nearly all actives have a fitted effect of over 35% in size;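 as to viability: 100% = DMSO control wells and 0% = empty wells without cells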
# Details: SEM B-ALL cells, RPMI+dialyzed FBS, CellTiter-Glo viability, 48 h; series mostly up to 45.8 µM; viability: at the top concentration
# Summary of the method: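 Each medium arm—HPLM with 10% dialyzed FBS, or RPMI1640 with 5 mM glucose and 10% untreated or dialyzed FBS—was screened against an 11-point, 3-fold compound titration for 48 h at 37 °C, with CellTiter-Glo luminescence as endpoint.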
# Potency is read from the fitted curve at half-maximal effect.
Structure (SMILES),viability,Potency
COc1ccc(C(C)=O)c(O)c1,101%,–
Cn1cc(-c2ccc3nnc(C(F)(F)c4ccc5ncccc5c4)n3n2)cn1,79.2%,–
N#CC(=C(O)c1ccc(Cl)cc1Cl)c1nc2cc(Cl)ccc2c(=O)[nH]1,112%,–
CC(C)c1nn(-c2c(Cl)cccc2Cl)c2nc(Cc3ccc(OCCO)cc3)[nH]c(=O)c12,–,148 nM (active)
OC(CN1CCN(c2cccc(Cl)c2)CC1)C(c1ccccc1)c1ccccc1 (stereo not drawn),–,166 nM (active)
C=C1C[C@@]2(O)O[C@@]3(C[C@H]2C(C)C)[C@H](C)CC[C@H]13,89.7%,–
CC(C=CC=C(C)C=CC1=C(C)CCCC1(C)C)=CC=CC=C(C)C=CC=C(C)C=CC1=C(C)CCCC1(C)C,85.3%,–
N#CC(=C1Nc2ccccc2S1)c1ccnc(OCc2ccc(CN3CCOCC3)cc2)n1,82.9%,–
C[C@H]1[C@H](O)O[C@@H]2O[C@@]3(C)CC[C@@H]4[C@H](C)CC[C@@H]1[C@@]24OO3,–,3320 nM (active)
COc1ccc(-c2cc(=O)c3c(O)cc(O[C@@H]4O[C@H](CO[C@@H]5O[C@@H](C)[C@H](O)[C@@H](O)[C@@H]5O)[C@@H](O)[C@H](O)[C@@H]4O)cc3o2)cc1O,89.8%,–

# Assay: Cellular viability qHTS for adrenocortical cancer (ACC) cell line SW-13 (AID 1963989); also: nearly all actives have a fitted effect of over 65% in size;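 as to activity (max response): cells grown in serum-free medium with ITS supplement; % is scaled to controls: 0 for no effect and ±100 for the full control effect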
# Details: SW-13 ACC cells viability, CellTiter-Glo, 48 h; activity (max response): hits give low values
# Summary of the method: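 Here, serum-free SW-13 cultures were dosed up to 46 uM. Following 48 h, ATP-dependent luminescence (CellTiter-Glo) reported viable cells, and logistic modeling produced IC50 values.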
Structure (SMILES),activity (max response),Potency
CC(C)(C)OC(=O)N[C@H]1CCCCCC=C[C@@H]2C[C@@]2(C(=O)NS(=O)(=O)C2CC2)NC(=O)[C@@H]2C[C@@H](OC(=O)N3Cc4cccc(F)c4C3)CN2C1=O,8.79%,–
Cc1c(Cn2c(C)nc3c(C(=O)O)cc(N4CCOCC4)cc32)cccc1C(F)(F)F,6.79%,–
Cc1ccc(C2=Nc3ccc(Cl)cc3OC2)cc1,-18.7%,–
NC(=O)c1cccc(N)c1,-2.32%,–
Cn1cc(-c2ccc3nnc(C(F)(F)c4ccc5ncccc5c4)n3n2)cn1,3.57%,–
CC(C)c1nn(-c2c(Cl)cccc2Cl)c2nc(Cc3ccc(OCCO)cc3)[nH]c(=O)c12,–,50.1 nM (active)

# Assay: Cellular viability qHTS for adrenocortical cancer (ACC) cell line NCI-H295R (AID 1963990); also: nearly all actives have a fitted effect of over 60% in size;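 as to activity change, negative = viability loss: 0% = DMSO only wells and -100% = full killing with cytotoxic reference compound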
# Details: CellTiter-Glo ATP luminescence, 48 h; series mostly up to 46.1 µM; activity change, negative = viability loss: at the top concentration
# Summary of the method: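 Viability of NCI-H295R after 48 h of treatment (final up to 46 uM) measured through cellular ATP luminescence.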
Structure (SMILES),"activity change, negative = viability loss",Potency
CCC(=O)N[C@H]1CC[C@H](C(=O)N(C)c2ccc(-c3nc4ccccc4o3)cc2)C1,-24.1%,–
CC(C)(C)OC(=O)N[C@H]1CCCCCC=C[C@@H]2C[C@@]2(C(=O)NS(=O)(=O)C2CC2)NC(=O)[C@@H]2C[C@@H](OC(=O)N3Cc4cccc(F)c4C3)CN2C1=O,-0.276%,–
Cc1c(Cn2c(C)nc3c(C(=O)O)cc(N4CCOCC4)cc32)cccc1C(F)(F)F,-2.68%,–
Cc1ccc(C2=Nc3ccc(Cl)cc3OC2)cc1,-20.4%,–
NC(=O)c1cccc(N)c1,-6.09%,–
Cn1cc(-c2ccc3nnc(C(F)(F)c4ccc5ncccc5c4)n3n2)cn1,-8.85%,–
CC(C)c1nn(-c2c(Cl)cccc2Cl)c2nc(Cc3ccc(OCCO)cc3)[nH]c(=O)c12,–,100 nM (active)
